For the test, the target named is RUNX1 (Homo sapiens, UniProt Q01196 1-453). In words: custom PBM; custom protein-binding microarray; buffer, salt, pH and temperature not stated; high values mean tight binding. To be noted: dsDNA, one strand shown.
Chain of RUNX1 (Q01196 whole entry): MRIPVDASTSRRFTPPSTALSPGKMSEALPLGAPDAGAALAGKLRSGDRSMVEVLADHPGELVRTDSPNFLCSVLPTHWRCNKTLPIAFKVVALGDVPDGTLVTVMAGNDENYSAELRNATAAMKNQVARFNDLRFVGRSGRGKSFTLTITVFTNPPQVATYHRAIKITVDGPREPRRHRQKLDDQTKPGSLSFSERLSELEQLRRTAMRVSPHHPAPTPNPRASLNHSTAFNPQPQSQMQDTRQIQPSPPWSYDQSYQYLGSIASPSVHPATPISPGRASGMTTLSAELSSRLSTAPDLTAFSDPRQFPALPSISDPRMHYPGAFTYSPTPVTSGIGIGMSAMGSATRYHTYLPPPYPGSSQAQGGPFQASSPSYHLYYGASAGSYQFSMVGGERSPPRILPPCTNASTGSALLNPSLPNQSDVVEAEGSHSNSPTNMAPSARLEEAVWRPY
With “GCGCACATTTCCCGTAAATGATACACGCACACATACACATACACACATACACATACGCAC”, the binding signal was 10.9 log fluorescence intensity.

With “CGCGCACTCTGTGGCTGCGCACATACGCACACATACACATACACACATACACATACGCAC”, the binding signal is 10.9 log fluorescence intensity.

Take “GCATACGGCTCACGTCAGCCACATACGCACACATACACATACACACATACACATACGCAC”: the binding signal is 10.9 log fluorescence intensity.

With “GCGCACATTCCCCGTAAATCATACACGCACACATACACATACACACATACACATACGCAC”, the binding signal was 11 log fluorescence intensity.

Consider “GCGCACATTTTCCGTAAATCATACACGCACACATACACATACACACATACACATACGCAC”, for which the binding signal was 11.1 log fluorescence intensity.

Consider “CGCGCACTCTGTGGTTGCACACATACGCACACATACACATACACACATACACATACGCAC”, for which the binding signal is 11.6 log fluorescence intensity.

“GCATACGGCTGACGTCAGACACATACGCACACATACACATACACACATACACATACGCAC”: the binding signal is 10.9 log fluorescence intensity.

Consider “GCGCACTTTTCCCGTAAATCATACACGCACACATACACATACACACATACACATACGCAC”, for which the binding signal is 11 log fluorescence intensity.

As for “GCATACGGCTGTCGTCAGCCACATACGCACACATACACATACACACATACACATACGCAC”, the binding signal is 10.9 log fluorescence intensity.

For the sequence “GCGCACATTTCCCGTAACTCATACACGCACACATACACATACACACATACACATACGCAC”, the binding signal is 11 log fluorescence intensity.

Regarding “GCGCACATTTCCCGCAAATCATACACGCACACATACACATACACACATACACATACGCAC”, the binding signal was 11.1 log fluorescence intensity.

In the case of “CGCGCTCTCTGTGGTTGCGCACATACGCACACATACACATACACACATACACATACGCAC”, the binding signal is 11.4 log fluorescence intensity.

For the sequence “CGCGCACACTGTGGTTGCGCACATACGCACACATACACATACACACATACACATACGCAC”, the binding signal is 11.2 log fluorescence intensity.

In the case of “CGCGCACTCTGTGGTTGTGCACATACGCACACATACACATACACACATACACATACGCAC”, the binding signal is 11.3 log fluorescence intensity.

On to “GCGCACATTTCCCTTAAATCATACACGCACACATACACATACACACATACACATACGCAC”, for which the binding signal was 11 log fluorescence intensity.

For the sequence “GCATACGGCTAACGTCAGCCACATACGCACACATACACATACACACATACACATACGCAC”, the binding signal is 11 log fluorescence intensity.

Regarding “GCATACTGCTGACGTCAGCCACATACGCACACATACACATACACACATACACATACGCAC”, the binding signal was 10.9 log fluorescence intensity.

Regarding “GCGCACATTTCCCGTGAATCATACACGCACACATACACATACACACATACACATACGCAC”, the binding signal was 11 log fluorescence intensity.

On to “CGCGCACTCTGTGGTTGCGCACATACGCACACATACACATACACACATACACATACGCAC”, for which the binding signal is 11.7 log fluorescence intensity.

For “GCATACGGCTGACATCAGCCACATACGCACACATACACATACACACATACACATACGCAC”, the binding signal is 10.9 log fluorescence intensity.

“CGCGCGCTCTGTGGTTGCGCACATACGCACACATACACATACACACATACACATACGCAC”: the binding signal is 11.2 log fluorescence intensity.

With “CGCGCACTCTGTGGTTGAGCACATACGCACACATACACATACACACATACACATACGCAC”, the binding signal is 11.5 log fluorescence intensity.

Consider “GCATACGGCTGCCGTCAGCCACATACGCACACATACACATACACACATACACATACGCAC”, for which the binding signal is 11 log fluorescence intensity.

For the sequence “GCGCACATTTCCCGTCAATCATACACGCACACATACACATACACACATACACATACGCAC”, the binding signal is 11 log fluorescence intensity.

For the sequence “CGCGCCCTCTGTGGTTGCGCACATACGCACACATACACATACACACATACACATACGCAC”, the binding signal is 11.5 log fluorescence intensity.

With “CGCGCACTCTGTGGTTGCCCACATACGCACACATACACATACACACATACACATACGCAC”, the binding signal is 11.3 log fluorescence intensity.

As for “GCGCATATTTCCCGTAAATCATACACGCACACATACACATACACACATACACATACGCAC”, the binding signal is 10.9 log fluorescence intensity.

Regarding “CGCGCACTCTGTGGTTTCGCACATACGCACACATACACATACACACATACACATACGCAC”, the binding signal was 12.3 log fluorescence intensity.

Turning to “GCATACGGCTGACGGCAGCCACATACGCACACATACACATACACACATACACATACGCAC”, the binding signal was 10.9 log fluorescence intensity.

Turning to “CGCGCACTCTGTGGTGGCGCACATACGCACACATACACATACACACATACACATACGCAC”, the binding signal is 11.1 log fluorescence intensity.

Turning to “GCATACGGCTGACGTCAGTCACATACGCACACATACACATACACACATACACATACGCAC”, the binding signal was 10.9 log fluorescence intensity.

Regarding “CGCGCACGCTGTGGTTGCGCACATACGCACACATACACATACACACATACACATACGCAC”, the binding signal is 11.2 log fluorescence intensity.

Take “GCGCACATTTCCCGTTAATCATACACGCACACATACACATACACACATACACATACGCAC”: the binding signal is 11 log fluorescence intensity.

The values above are taken from paper PMC6602471.
